From the supplement of paper PMC11732987, “Enantioselective OTUD7B fragment discovery through chemoproteomics screening and high-throughput optimisation” (Communications Chemistry, 2025)
Unmarked numbers belong to inactive results.

compound: ClCC(=O)N1CCC(CC#N)C1; test: log2 ratio of Biotin-Ahx-Ub-VS probe labelling (compound/DMSO); higher = less target engagement, active = hit call of the paper (q ≤ 0.05, log2 ratio ≤ -1); settings: compound concentration: 50uM; treatment time: 3 h
Protocol: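 Round 2 competitive ABPP in HEK293T lysate. Purified HTC-D2B compounds were tested at 50 and 200 µM for 3 h, followed by Biotin-Ahx-Ub-VS enrichment and diaPASEF LC-MS/MS. Values are the average log2 ratio (compound/DMSO) from an unpaired t-test (n=3 treated, n=26 DMSO).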

UniProt Q96RU2, sequence (Q96RU2 whole entry): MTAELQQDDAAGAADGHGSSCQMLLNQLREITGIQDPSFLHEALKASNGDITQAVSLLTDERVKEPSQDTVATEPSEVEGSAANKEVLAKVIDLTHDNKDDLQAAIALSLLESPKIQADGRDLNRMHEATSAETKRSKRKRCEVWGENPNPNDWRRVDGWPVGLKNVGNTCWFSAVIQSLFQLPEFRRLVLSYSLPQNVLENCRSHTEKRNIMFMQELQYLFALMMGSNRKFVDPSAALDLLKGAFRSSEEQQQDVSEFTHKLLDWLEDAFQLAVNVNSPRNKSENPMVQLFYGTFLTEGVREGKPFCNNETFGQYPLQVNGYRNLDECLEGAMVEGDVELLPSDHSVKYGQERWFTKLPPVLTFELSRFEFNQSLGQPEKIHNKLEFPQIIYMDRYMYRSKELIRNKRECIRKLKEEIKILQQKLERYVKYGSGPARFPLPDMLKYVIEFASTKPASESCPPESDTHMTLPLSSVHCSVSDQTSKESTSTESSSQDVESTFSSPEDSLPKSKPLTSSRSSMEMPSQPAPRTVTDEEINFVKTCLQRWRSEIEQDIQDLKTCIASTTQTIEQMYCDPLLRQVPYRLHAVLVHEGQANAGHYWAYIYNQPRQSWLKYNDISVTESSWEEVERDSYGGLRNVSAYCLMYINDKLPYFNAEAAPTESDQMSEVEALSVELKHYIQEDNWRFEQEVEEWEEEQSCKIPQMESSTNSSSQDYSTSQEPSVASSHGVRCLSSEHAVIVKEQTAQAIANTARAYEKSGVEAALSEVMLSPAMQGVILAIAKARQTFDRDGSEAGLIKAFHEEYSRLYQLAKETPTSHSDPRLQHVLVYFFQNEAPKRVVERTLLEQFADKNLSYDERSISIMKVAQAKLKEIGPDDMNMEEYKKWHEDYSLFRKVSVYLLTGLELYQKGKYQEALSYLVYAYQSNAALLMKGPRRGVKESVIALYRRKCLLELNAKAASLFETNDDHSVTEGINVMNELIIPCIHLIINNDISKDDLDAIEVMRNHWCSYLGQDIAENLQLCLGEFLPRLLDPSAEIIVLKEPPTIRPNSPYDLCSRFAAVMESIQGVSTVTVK
UniProt Q93008, sequence (Q93008 whole entry): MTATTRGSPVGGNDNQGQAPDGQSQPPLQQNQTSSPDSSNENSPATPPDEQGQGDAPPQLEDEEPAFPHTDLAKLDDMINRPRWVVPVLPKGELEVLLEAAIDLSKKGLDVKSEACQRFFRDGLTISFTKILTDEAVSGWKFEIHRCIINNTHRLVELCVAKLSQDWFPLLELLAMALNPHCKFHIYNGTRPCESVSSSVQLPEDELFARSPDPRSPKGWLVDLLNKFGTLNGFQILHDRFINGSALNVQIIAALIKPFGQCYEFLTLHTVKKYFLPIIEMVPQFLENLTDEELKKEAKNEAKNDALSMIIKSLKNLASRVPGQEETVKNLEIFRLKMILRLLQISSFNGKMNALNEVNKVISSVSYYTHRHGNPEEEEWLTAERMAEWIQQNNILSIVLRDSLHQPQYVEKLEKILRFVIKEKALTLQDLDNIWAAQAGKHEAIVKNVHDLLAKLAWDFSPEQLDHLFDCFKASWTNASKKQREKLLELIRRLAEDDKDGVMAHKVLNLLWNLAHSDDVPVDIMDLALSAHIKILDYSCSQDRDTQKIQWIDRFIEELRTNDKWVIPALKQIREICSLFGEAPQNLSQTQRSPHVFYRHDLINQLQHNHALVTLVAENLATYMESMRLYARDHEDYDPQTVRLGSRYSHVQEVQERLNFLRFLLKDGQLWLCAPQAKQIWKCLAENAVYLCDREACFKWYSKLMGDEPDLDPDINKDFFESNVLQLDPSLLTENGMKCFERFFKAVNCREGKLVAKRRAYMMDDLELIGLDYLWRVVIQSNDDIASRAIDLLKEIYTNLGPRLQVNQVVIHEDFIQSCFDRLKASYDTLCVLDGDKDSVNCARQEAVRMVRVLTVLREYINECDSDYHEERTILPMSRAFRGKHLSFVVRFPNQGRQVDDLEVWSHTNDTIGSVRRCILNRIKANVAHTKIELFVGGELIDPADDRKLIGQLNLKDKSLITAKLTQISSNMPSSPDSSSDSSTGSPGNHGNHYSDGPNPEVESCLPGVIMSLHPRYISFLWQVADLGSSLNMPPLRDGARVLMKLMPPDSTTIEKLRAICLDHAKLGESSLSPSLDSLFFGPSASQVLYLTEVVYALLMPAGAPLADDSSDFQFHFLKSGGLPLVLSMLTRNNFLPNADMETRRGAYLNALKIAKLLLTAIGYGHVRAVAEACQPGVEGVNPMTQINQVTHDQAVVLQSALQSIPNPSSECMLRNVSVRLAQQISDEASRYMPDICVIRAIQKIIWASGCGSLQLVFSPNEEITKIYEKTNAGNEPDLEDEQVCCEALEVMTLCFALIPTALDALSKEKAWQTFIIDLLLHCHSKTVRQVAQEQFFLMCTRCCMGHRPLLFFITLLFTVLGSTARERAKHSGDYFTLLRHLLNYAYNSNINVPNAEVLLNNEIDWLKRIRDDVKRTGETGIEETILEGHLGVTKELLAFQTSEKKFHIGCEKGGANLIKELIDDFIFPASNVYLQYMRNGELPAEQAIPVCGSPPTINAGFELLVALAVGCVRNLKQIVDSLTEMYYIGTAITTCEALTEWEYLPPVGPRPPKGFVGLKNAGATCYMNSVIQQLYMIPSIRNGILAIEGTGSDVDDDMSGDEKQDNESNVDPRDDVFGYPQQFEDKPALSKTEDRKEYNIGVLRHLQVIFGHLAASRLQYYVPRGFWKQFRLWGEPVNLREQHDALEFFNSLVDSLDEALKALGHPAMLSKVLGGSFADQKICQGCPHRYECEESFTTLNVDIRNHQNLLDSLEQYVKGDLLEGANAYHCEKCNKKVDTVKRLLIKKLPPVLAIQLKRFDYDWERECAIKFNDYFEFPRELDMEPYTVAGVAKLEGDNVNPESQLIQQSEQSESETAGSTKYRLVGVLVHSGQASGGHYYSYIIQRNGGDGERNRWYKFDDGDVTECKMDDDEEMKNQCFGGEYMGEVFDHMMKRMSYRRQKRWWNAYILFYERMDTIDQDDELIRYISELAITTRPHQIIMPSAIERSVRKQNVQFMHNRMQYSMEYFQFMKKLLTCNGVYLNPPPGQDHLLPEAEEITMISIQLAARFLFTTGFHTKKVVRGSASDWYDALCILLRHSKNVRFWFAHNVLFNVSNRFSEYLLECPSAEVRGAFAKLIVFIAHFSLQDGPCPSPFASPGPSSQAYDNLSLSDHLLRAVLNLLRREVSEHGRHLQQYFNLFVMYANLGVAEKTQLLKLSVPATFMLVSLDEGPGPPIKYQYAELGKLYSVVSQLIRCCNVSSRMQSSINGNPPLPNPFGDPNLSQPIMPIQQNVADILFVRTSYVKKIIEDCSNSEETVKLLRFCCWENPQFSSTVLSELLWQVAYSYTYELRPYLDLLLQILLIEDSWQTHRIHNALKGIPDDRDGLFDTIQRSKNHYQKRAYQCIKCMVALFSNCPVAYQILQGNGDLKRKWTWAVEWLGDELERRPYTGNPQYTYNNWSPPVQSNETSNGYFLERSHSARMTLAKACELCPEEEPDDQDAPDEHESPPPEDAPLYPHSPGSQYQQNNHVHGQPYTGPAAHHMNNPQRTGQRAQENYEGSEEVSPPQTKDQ
UniProt Q8NB14, sequence (Q8NB14 whole entry): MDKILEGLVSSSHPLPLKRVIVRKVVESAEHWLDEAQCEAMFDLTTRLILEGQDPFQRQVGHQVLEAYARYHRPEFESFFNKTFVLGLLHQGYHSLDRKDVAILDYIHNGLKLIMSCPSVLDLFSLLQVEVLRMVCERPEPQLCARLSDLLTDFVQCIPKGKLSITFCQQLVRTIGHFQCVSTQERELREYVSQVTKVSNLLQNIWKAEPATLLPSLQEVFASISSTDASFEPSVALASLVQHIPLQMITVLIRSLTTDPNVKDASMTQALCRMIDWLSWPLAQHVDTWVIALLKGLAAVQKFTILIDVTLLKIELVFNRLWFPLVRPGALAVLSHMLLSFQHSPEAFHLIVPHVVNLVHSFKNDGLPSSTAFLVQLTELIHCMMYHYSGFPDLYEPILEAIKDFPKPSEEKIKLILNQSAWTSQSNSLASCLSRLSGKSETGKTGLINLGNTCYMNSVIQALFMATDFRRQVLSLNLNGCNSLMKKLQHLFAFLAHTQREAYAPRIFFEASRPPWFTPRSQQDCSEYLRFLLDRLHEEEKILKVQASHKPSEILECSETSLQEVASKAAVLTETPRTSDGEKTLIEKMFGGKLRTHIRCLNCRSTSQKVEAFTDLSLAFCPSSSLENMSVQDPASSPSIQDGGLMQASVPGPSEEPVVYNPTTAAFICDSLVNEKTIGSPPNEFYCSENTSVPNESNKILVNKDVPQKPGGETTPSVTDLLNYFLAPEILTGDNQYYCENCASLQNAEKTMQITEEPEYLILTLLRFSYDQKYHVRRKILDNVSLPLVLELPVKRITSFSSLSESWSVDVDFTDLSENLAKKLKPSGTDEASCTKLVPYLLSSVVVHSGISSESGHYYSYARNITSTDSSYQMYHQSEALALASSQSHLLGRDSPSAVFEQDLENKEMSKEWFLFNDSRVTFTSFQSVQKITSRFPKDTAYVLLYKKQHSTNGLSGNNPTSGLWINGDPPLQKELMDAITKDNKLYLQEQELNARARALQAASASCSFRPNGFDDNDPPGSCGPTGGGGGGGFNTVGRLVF
UniProt P62068, sequence (P62068 whole entry): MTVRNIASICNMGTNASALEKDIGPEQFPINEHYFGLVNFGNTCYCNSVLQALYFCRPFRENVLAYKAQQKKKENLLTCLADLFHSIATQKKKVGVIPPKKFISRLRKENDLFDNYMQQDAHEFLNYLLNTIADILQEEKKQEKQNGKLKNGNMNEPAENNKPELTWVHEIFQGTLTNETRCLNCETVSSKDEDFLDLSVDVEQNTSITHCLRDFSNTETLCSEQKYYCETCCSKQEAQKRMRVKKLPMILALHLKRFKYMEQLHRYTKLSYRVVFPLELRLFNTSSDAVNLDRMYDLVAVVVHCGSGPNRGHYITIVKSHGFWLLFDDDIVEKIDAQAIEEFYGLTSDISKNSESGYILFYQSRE

Row | Target | log2 ratio of Biotin-Ahx-Ub-VS probe labelling
1 | USP5 (UniProt P45974) | -0.0602
2 | USP9X (UniProt Q93008) | 0.0276
3 | USP15 (UniProt Q9Y4E8) | -0.281
4 | VCPIP1 (UniProt Q96JH7) | -0.405
5 | EIF3H (UniProt O15372) | 0.0416
6 | YOD1 (UniProt Q5VVQ6) | -0.225
7 | UniProt Q5T2D3 | -0.206
8 | USP16 (UniProt Q9Y5T5) | -0.133
9 | USP46 (UniProt P62068) | -0.14
10 | UniProt O00487 | -0.033
11 | OTUB1 (UniProt Q96FW1) | -0.024
12 | OTUD4 (UniProt Q01804) | -0.19
13 | UniProt Q9UGI0 | -0.025
14 | USP36 (UniProt Q9P275) | -0.193
15 | USP28 (UniProt Q96RU2) | -0.0624
16 | USP25 (UniProt Q9UHP3) | -0.617
17 | USP22 (UniProt Q9UPT9) | -0.132
18 | USP38 (UniProt Q8NB14) | 0.00826
19 | USP4 (UniProt Q13107) | -0.106
20 | OTUD7B (UniProt Q6GQQ9) | -0.339

same assay, conditions: compound concentration: 200uM; treatment time: 3 h

Row | Target | log2 ratio of Biotin-Ahx-Ub-VS probe labelling
21 | USP5 (UniProt P45974) | 0.0332
22 | USP9X (UniProt Q93008) | -0.109
23 | USP15 (UniProt Q9Y4E8) | -0.268
24 | VCPIP1 (UniProt Q96JH7) | -0.311
25 | EIF3H (UniProt O15372) | 0.0793
26 | YOD1 (UniProt Q5VVQ6) | 0.00802
27 | UniProt Q5T2D3 | -0.203
28 | USP16 (UniProt Q9Y5T5) | -0.669
29 | USP46 (UniProt P62068) | -0.548
30 | UniProt O00487 | -0.198
31 | OTUB1 (UniProt Q96FW1) | -0.102
32 | OTUD4 (UniProt Q01804) | -0.226
33 | UniProt Q9UGI0 | -0.16
34 | USP36 (UniProt Q9P275) | 0.0225
35 | USP28 (UniProt Q96RU2) | -0.291
36 | USP25 (UniProt Q9UHP3) | -2.11 (active)
37 | USP22 (UniProt Q9UPT9) | -0.153
38 | USP38 (UniProt Q8NB14) | -0.302
39 | USP4 (UniProt Q13107) | 0.254
40 | OTUD7B (UniProt Q6GQQ9) | -0.552
